Test in all cases: cell viability relative to vehicle control; higher = less cytotoxic
What all share (settings): 10 µM

One test deals with K562. A digest of the protocol: (§1)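 Four leukaemia lines, as CRISPR-edited mutant clones and isogenic wild-type clones, were tested against Selleck bioactive, kinase and epigenetic probe libraries after removal of identity-inconsistent compounds. Cells were exposed to a single 10 µM dose for 48 h, and CellTiter-Glo luminescence was then read. Viability was calculated relative to the on-plate vehicle control.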

The next test deals with MARIMO. The procedure, abridged:
as §1

A further test deals with MOLM14. A digest of the protocol: as §1
The next test relates to OCI-AML2. A digest of the protocol: as §1

Our source for the cell viability values is the supplement of paper PMC10981050.

Each structure is given as a SMILES string. Values joined by “and” are separate entries in the source; they are usually repeats but may differ in a detail not shown here. Equal entries are not always repeated.

What is called cell viability is a read-out of living cells in per cent, often relative to untreated cells.

In the case of `CN[C@@H](C)C(=O)N[C@H](C(=O)N1CCC[C@H]1C(=O)N[C@H]1c2ccccc2C[C@H]1OCC#CC#CCO[C@@H]1Cc2ccccc2[C@@H]1NC(=O)[C@@H]1CCCN1C(=O)[C@@H](NC(=O)[C@H](C)NC)C1CCCCC1)C1CCCCC1`, the cell viability in the test with K562 (SRSF2 genotype: SRSF2 P95H/wt) was 0.57% and 0.73%; in the test on K562 (SRSF2 genotype: SRSF2 wt/wt), 0.61%; in the test on MARIMO (SRSF2 genotype: SRSF2 P95H/wt), 0.76%; in the test on MARIMO (SRSF2 genotype: SRSF2 wt/wt), 0.89%; in the test on MOLM14 (SRSF2 genotype: SRSF2 P95H/wt), 0.51%; in the test on MOLM14 (SRSF2 genotype: SRSF2 wt/wt), 0.62%. Moreover, the cell viability with OCI-AML2 (SRSF2 genotype: P95H/wt) is 0.56%; in the test on OCI-AML2 (SRSF2 genotype: wt/wt), 0.58%.
With `O=S(=O)(O)Oc1ccc(C(c2ccc(OS(=O)(=O)O)cc2)c2ccccn2)cc1` [Sodium Picosulfate], the cell viability with K562 (SRSF2 genotype: SRSF2 P95H/wt) is 103% and 102%; in the test with K562 (SRSF2 genotype: SRSF2 wt/wt), 108%; with MARIMO (SRSF2 genotype: SRSF2 P95H/wt) it was 106%; in the test on MARIMO (SRSF2 genotype: SRSF2 wt/wt), 112%; in the test with MOLM14 (SRSF2 genotype: SRSF2 P95H/wt) it was 103%; in the test with MOLM14 (SRSF2 genotype: SRSF2 wt/wt), 104%. For the same compound, the values for the cell viability in the test on OCI-AML2 (SRSF2 genotype: P95H/wt) and with OCI-AML2 (SRSF2 genotype: wt/wt) were 104% and 101%, respectively.
Regarding `O=C(NC1CCOCC1)c1ccc(-c2cc(-c3c[nH]nc3-c3ccccn3)ccn2)cc1`, the cell viability with K562 (SRSF2 genotype: SRSF2 P95H/wt) was 88.3% and 99.8%; with K562 (SRSF2 genotype: SRSF2 wt/wt), 93%; with MARIMO (SRSF2 genotype: SRSF2 P95H/wt), 102%; in the test with MARIMO (SRSF2 genotype: SRSF2 wt/wt), 110%; in the test on MOLM14 (SRSF2 genotype: SRSF2 P95H/wt), 103%; in the test with MOLM14 (SRSF2 genotype: SRSF2 wt/wt) it was 103%. Further, the cell viability in the test on OCI-AML2 (SRSF2 genotype: P95H/wt) and with OCI-AML2 (SRSF2 genotype: wt/wt) was 101% in each case.
Consider `COc1ccc(-c2cc(=O)c3c(O)cc(OC4OC(CO)C(O)C(O)C4OC4OC(C)C(O)C(O)C4O)cc3o2)cc1O` (configuration not stated) [Neodiosmin], for which the cell viability is 93.3% and 85.3% in the test on K562 (SRSF2 genotype: SRSF2 P95H/wt); 90.1% in the test with K562 (SRSF2 genotype: SRSF2 wt/wt); 94.6% in the test with MARIMO (SRSF2 genotype: SRSF2 P95H/wt); 97% in the test with MARIMO (SRSF2 genotype: SRSF2 wt/wt); 97.6% with MOLM14 (SRSF2 genotype: SRSF2 P95H/wt); 100% with MOLM14 (SRSF2 genotype: SRSF2 wt/wt). Further, the values for the cell viability in the test on OCI-AML2 (SRSF2 genotype: P95H/wt) and in the test on OCI-AML2 (SRSF2 genotype: wt/wt) were 89.8% and 94.4%, respectively.
Turning to `Nc1nc(NCCc2ccc(O)cc2)nc2nc(-c3ccco3)nn12`, the cell viability was 92.4% and 100% with K562 (SRSF2 genotype: SRSF2 P95H/wt); 94.8% in the test on K562 (SRSF2 genotype: SRSF2 wt/wt); 102% in the test on MARIMO (SRSF2 genotype: SRSF2 P95H/wt); 110% with MARIMO (SRSF2 genotype: SRSF2 wt/wt); 94.4% with MOLM14 (SRSF2 genotype: SRSF2 P95H/wt); 104% in the test with MOLM14 (SRSF2 genotype: SRSF2 wt/wt). Also, the cell viability is 97% with OCI-AML2 (SRSF2 genotype: P95H/wt) and 104% in the test on OCI-AML2 (SRSF2 genotype: wt/wt).
On to `CC(=O)N1CCN(CCOc2ccc(C3CCN(C4=Nn5c(nnc5C(F)(F)F)CC4)CC3)cc2)CC1`, for which the cell viability with K562 (SRSF2 genotype: SRSF2 P95H/wt) is 68.5% and 73%; in the test on K562 (SRSF2 genotype: SRSF2 wt/wt) it was 71.5%; in the test with MARIMO (SRSF2 genotype: SRSF2 P95H/wt) it was 60.6%; in the test on MARIMO (SRSF2 genotype: SRSF2 wt/wt), 57.4%; in the test with MOLM14 (SRSF2 genotype: SRSF2 P95H/wt), 53.5%; in the test on MOLM14 (SRSF2 genotype: SRSF2 wt/wt) it was 53.2%. The figures for the cell viability in the test with OCI-AML2 (SRSF2 genotype: P95H/wt) and in the test on OCI-AML2 (SRSF2 genotype: wt/wt) were 49.8% and 59.7%, respectively.
`CCCc1nc(C(C)(C)O)c(C(=O)OCc2oc(=O)oc2C)n1Cc1ccc(-c2ccccc2-c2nnn[nH]2)cc1` [Olmesartan medoxomil (Benicar)]: the cell viability in the test with K562 (SRSF2 genotype: SRSF2 P95H/wt) was 105% and 103%; in the test on K562 (SRSF2 genotype: SRSF2 wt/wt), 106%; with MARIMO (SRSF2 genotype: SRSF2 P95H/wt), 109%; with MARIMO (SRSF2 genotype: SRSF2 wt/wt), 111%; in the test with MOLM14 (SRSF2 genotype: SRSF2 P95H/wt), 97.2%; in the test on MOLM14 (SRSF2 genotype: SRSF2 wt/wt) it was 104%. The cell viability in the test on OCI-AML2 (SRSF2 genotype: P95H/wt) amounted to 104%; in the test with OCI-AML2 (SRSF2 genotype: wt/wt), 106%.
Consider `O=c1[nH]cnc2[nH]ncc12` [Allopurinol Sodium (Aloprim)], for which the cell viability in the test on K562 (SRSF2 genotype: SRSF2 P95H/wt) was 90.9% and 86.7%; in the test with K562 (SRSF2 genotype: SRSF2 wt/wt), 90.5%; in the test on MARIMO (SRSF2 genotype: SRSF2 P95H/wt), 89.1%; with MARIMO (SRSF2 genotype: SRSF2 wt/wt), 93.1%; in the test on MOLM14 (SRSF2 genotype: SRSF2 P95H/wt), 86.6%; in the test on MOLM14 (SRSF2 genotype: SRSF2 wt/wt) it was 91%. In addition, the cell viability in the test with OCI-AML2 (SRSF2 genotype: P95H/wt) was found to be 90.6%; in the test with OCI-AML2 (SRSF2 genotype: wt/wt), 95.1%.
For the compound `O=C([O-])c1ccccc1.[Na+]` [Sodium benzoate], the cell viability in the test with K562 (SRSF2 genotype: SRSF2 P95H/wt) was 86.9% and 85.9%; in the test on K562 (SRSF2 genotype: SRSF2 wt/wt), 86.1%; in the test on MARIMO (SRSF2 genotype: SRSF2 P95H/wt), 83.9%; with MARIMO (SRSF2 genotype: SRSF2 wt/wt), 90.9%; with MOLM14 (SRSF2 genotype: SRSF2 P95H/wt) it was 93%; with MOLM14 (SRSF2 genotype: SRSF2 wt/wt) it was 89.5%. Moreover, the cell viability in the test with OCI-AML2 (SRSF2 genotype: P95H/wt) came out at 86%; with OCI-AML2 (SRSF2 genotype: wt/wt), 97.5%.
